# Data from PubChem BioAssay (EPA / NIEHS).
# Inconclusive results are not listed. Calls of active or inactive are those of the source. How the source made its calls: active means hit-call score of the fitted dose curve at least 0.9, where 1 is the maximum; inconclusive means response in the unintended direction; inactive means score below 0.9.
# Columns and labels:
# [1] = biological target: human Adrenergic, Alpha 2A Receptor (Adra2A), ADRA2A (gene 150) (UniProt P08913); assay: NVS_GPCR_hAdra2A: NovaScreen (NVS) G Protein-Coupled Receptor Assay for human Adrenergic, Alpha 2A Receptor (Adra2A) (AID 2283257)
# Method in brief: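 Radioligand filter-binding was run on HT29-derived membranes, cell-free, read by scintillation counting 1 h after dosing. Primary screening was in duplicate at 25 uM, with concentration series in follow-up. Loss of signal versus DMSO indicates displacement.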
# [2] = biological target: human Adrenergic, Alpha 2c Receptor (Adra2C), ADRA2C (gene 152) (UniProt P18825); assay: NVS_GPCR_hAdra2C: NovaScreen (NVS) G Protein-Coupled Receptor Assay for human Adrenergic, Alpha 2c Receptor (Adra2C) (AID 2283259)
# Method in brief: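 Radioligand binding on Sf9-expressed receptor membranes, 1 h after chemical dosing, filter-based scintillation read-out. Loss of binding fitted positively versus DMSO; primary duplicate screen at 25 uM, actives retested in concentration series.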
# [3] = biological target: human Adrenergic, Beta 1 Receptor (Adrb1), ADRB1 (gene 153) (UniProt P08588); assay: NVS_GPCR_hAdrb1: NovaScreen (NVS) G Protein-Coupled Receptor Assay for human Adrenergic, Beta 1 Receptor (Adrb1) (AID 2283258)
# Method in brief: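 Cell-free radioligand displacement on receptor from human neuroepithelioma cells; 2 h after dosing, filter-based scintillation counting. Primary screen in duplicate at 25 uM, actives retested in concentration series; loss of signal vs DMSO baseline.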
# [4] = biological target: human Adrenergic, Beta 3 Receptor (Adrb3), ADRB3 (gene 155) (UniProt P13945); assay: NVS_GPCR_hAdrb3: NovaScreen (NVS) G Protein-Coupled Receptor Assay for human Adrenergic, Beta 3 Receptor (Adrb3) (AID 2283262)
# Description: NVS_GPCR_hAdrb3 is a biochemical, single-readout assay that uses extracted gene-proteins from SK-N-MC pretreated with isoproteronol and 8-bromo-cAMP in a cell-free assay. Measurements were taken 1 hour after chemical dosing in a 48-well plate.NVS_GPCR_hAdrb3 is one of one assay component(s) measured or calculated from the NVS_GPCR_hAdrb3 assay. It is designed to make measurements of radioligand binding, a form of binding reporter, as detected with scintillation counting signals by Filter-based radiodetection technology.Data from the assay component NVS_GPCR_hAdrb3 was analyzed into 1 assay endpoint. This assay endpoint, NVS_GPCR_hAdrb3, was analyzed in the positive analysis fitting direction relative to DMSO as the negative control and baseline of activity. Using a type of binding reporter, loss-of-signal activity can be used to understand changes in the binding as they relate to the gene ADRB3. Furthermore, this assay endpoint can be referred to as a primary readout, because the performed assay has only produced 1 assay endpoint. To generalize the intended target to other relatable targets, this assay endpoint is annotated to the gpcr intended target family, where the subfamily is rhodopsin-like receptor.
# Binding assays used specific radioligands (tritiated, iodinated) with non-radioactive competitive displacement ligands in agonist or antagonist protocols (as indicated) and various reference compounds and inhibitors to titrate specific binding to receptors and transporters. Most enzyme assays (CYPs, kinases, phosphatases, proteases, HDACs) used recombinant protein and specific substrates (fluorescence mostly, some colorimetric and radioactive) and inhibitors, followed by a biochemical separation of substrate and product. All assays for the biochemical HTS were initially run in duplicate at a single concentration (10 uM for CYP450 assays and 25 uM for all others). […] Each assay was run with positive and negative controls, and concurrent controls on every plate. The follow-up (secondary) screen tested active chemical-pairs in concentration series, as well as a few additional assays not tested in the primary screen, some selected negative inactives, and several cases re-run in the concentration series for confirmatory purposes.
# [5] = biological target: human Adenosine A2a Receptor (AdoRA2a), ADORA2A (gene 135) (UniProt P29274); assay: NVS_GPCR_hAdoRA2a: NovaScreen (NVS) G Protein-Coupled Receptor Assay for human Adenosine A2a Receptor (AdoRA2a) (AID 2283256)
# Method in brief: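 Radioligand displacement on HEK293-derived membrane protein, cell-free; filter-based scintillation counting 1.5 hours after dosing, loss of signal vs DMSO. Single-point duplicate screen at 25 uM, actives retested in concentration series.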
# [6] = biological target: Beta-2 adrenergic receptor (Homo sapiens) (UniProt P07550); assay: NVS_GPCR_hAdrb2: NovaScreen (NVS) G Protein-Coupled Receptor Assay for human Adrenergic, Beta 2 Receptor (Adrb2) (AID 2283261)
# Method in brief: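 Filter-based radioligand binding using receptor prepared from CHO cells, 1 h incubation, scintillation counting. Primary screen in duplicate at 25 uM, actives retested in concentration series; loss of binding relative to DMSO.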
# [7] = biological target: human Dopamine Receptor D4.4 (DRD4.4), DRD4 (gene 1815) (UniProt P21917); assay: NVS_GPCR_hDRD4.4: NovaScreen (NVS) G Protein-Coupled Receptor Assay for human Dopamine Receptor D4.4 (DRD4.4) (AID 2283264)
# Method in brief: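 Radioligand displacement on human DRD4.4 from CHO-derived membranes, 1 hour incubation, bound counts read by filtration and scintillation. Primary screen in duplicate at 25 uM; actives followed up in concentration series.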
# [8] = biological target: human Dopamine Receptor D2 (DRD2), DRD2 (gene 1813) (UniProt P14416); assay: NVS_GPCR_hDRD2s: NovaScreen (NVS) G Protein-Coupled Receptor Assay for human Dopamine Receptor D2 (DRD2) (AID 2283266)
# Method in brief: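 Radioligand displacement used human DRD2 membranes extracted from CHO cells and was read by filter-based scintillation counting after 1.5 hours. Primary screening was in duplicate at 25 uM. Loss of signal versus DMSO was fitted, with concentration series in follow-up.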
# [9] = biological target: human Endothelin Receptor Type A (ETA), EDNRA (gene 1909) (UniProt P25101); assay: NVS_GPCR_hETA: NovaScreen (NVS) G Protein-Coupled Receptor Assay for human Endothelin Receptor Type A (ETA) (AID 2283265)
# Method in brief: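 Cell-free radioligand displacement using SH-SY5Y-derived protein, 3 h incubation, filter-based scintillation counting. Primary screen in duplicate at 25 uM; actives then run in concentration-response up to 50 uM; loss of binding fitted versus DMSO.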
# [10] = biological target: Type-1 angiotensin II receptor (Homo sapiens) (UniProt P30556); assay: NVS_GPCR_hAT1: NovaScreen (NVS) G Protein-Coupled Receptor Assay for human Angiotensin II receptor type 1 (AT1) (AID 2283263)
# Method in brief: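 Membranes from KAN-TS cells; radioligand competitive displacement, 3 h, filtration and scintillation counting. Single-point duplicate screen at 25 uM, then concentration-response up to 50 uM for hits; loss of signal fitted versus DMSO.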
# Chain of human Dopamine Receptor D4.4 (DRD4.4), DRD4 (gene 1815) (P21917 whole entry, looked up): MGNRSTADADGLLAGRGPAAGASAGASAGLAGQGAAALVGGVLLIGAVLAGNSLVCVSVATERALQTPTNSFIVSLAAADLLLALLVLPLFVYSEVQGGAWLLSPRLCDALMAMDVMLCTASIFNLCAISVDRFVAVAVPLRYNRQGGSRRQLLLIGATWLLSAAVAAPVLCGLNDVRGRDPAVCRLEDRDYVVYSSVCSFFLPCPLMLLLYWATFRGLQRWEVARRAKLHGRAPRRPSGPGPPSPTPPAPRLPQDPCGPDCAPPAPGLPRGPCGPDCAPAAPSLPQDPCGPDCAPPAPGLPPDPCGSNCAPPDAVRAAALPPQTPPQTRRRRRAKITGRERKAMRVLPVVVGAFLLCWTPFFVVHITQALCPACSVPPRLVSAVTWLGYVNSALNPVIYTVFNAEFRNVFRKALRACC
# Chain of human Adrenergic, Beta 3 Receptor (Adrb3), ADRB3 (gene 155) (P13945 whole entry, looked up): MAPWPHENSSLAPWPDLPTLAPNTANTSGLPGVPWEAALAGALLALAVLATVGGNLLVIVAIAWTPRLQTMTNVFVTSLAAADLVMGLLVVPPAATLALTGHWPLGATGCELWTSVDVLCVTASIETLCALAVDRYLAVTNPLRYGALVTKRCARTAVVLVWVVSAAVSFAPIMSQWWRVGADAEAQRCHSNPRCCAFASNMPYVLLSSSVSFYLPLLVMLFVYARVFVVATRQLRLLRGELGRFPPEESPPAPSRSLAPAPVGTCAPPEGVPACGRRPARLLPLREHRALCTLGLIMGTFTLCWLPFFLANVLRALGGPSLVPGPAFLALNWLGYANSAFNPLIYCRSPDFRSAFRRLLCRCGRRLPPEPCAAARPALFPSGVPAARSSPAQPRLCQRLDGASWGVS
# Chain of human Endothelin Receptor Type A (ETA), EDNRA (gene 1909) (P25101 whole entry, looked up): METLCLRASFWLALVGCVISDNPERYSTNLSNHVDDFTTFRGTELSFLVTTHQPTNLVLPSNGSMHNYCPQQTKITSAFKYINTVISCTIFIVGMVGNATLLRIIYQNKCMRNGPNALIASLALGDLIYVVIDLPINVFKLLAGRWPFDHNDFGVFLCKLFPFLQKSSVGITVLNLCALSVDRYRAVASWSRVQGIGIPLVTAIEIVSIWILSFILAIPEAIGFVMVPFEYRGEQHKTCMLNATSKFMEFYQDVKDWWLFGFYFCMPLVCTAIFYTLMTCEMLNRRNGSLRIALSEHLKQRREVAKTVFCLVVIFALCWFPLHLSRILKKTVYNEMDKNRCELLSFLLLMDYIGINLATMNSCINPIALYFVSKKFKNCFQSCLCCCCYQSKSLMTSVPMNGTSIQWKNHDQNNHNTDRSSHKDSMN
# Chain of Beta-2 adrenergic receptor (Homo sapiens) (P07550 whole entry, looked up): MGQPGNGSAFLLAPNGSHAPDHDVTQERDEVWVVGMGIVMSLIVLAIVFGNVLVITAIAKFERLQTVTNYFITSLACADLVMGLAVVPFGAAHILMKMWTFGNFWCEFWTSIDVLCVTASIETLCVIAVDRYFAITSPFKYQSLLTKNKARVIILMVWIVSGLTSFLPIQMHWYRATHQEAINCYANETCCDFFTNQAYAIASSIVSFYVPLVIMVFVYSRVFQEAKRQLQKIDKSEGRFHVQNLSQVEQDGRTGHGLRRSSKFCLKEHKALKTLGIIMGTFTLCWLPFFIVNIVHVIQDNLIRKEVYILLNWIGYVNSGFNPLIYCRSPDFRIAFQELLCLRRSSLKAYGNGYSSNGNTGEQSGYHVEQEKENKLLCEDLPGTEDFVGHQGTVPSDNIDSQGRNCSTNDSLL
# Chain of human Adrenergic, Alpha 2A Receptor (Adra2A), ADRA2A (gene 150) (P08913 whole entry, looked up): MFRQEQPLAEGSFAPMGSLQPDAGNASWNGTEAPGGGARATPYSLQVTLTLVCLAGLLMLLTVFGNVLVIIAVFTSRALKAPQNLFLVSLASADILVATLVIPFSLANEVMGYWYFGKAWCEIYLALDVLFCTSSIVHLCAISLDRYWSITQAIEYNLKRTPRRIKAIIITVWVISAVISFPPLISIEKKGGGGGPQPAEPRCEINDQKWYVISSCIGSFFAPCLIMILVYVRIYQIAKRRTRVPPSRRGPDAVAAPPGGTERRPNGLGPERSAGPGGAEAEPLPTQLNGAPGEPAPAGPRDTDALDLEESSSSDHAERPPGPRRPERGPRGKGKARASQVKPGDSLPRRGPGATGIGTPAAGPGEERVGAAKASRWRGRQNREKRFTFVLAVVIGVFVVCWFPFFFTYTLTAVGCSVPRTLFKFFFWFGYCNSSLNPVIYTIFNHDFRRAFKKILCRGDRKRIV
# Chain of human Adrenergic, Alpha 2c Receptor (Adra2C), ADRA2C (gene 152) (P18825 whole entry, looked up): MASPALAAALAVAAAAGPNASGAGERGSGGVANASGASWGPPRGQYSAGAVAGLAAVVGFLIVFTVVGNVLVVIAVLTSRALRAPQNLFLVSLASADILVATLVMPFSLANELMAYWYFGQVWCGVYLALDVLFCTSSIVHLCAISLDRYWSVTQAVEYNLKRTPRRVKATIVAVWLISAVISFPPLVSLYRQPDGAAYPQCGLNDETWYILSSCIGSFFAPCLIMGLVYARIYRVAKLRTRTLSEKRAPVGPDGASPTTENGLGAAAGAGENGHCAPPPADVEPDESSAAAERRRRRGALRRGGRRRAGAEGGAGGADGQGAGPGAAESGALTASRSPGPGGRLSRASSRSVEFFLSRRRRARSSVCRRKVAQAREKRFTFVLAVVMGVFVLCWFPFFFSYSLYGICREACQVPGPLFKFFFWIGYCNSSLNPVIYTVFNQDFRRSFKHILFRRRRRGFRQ
# Chain of human Dopamine Receptor D2 (DRD2), DRD2 (gene 1813) (P14416 whole entry, looked up): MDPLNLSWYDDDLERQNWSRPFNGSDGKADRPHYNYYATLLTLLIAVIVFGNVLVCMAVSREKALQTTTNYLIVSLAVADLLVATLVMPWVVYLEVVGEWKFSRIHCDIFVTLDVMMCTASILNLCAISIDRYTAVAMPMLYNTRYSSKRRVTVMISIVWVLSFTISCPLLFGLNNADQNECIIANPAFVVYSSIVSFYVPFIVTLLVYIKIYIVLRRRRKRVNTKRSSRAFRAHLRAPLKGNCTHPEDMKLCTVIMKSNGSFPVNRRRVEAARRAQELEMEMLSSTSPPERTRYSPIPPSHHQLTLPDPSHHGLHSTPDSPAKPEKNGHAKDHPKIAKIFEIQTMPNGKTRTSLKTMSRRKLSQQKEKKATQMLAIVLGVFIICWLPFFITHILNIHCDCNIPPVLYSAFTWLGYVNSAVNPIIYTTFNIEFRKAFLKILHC
# Chain of human Adrenergic, Beta 1 Receptor (Adrb1), ADRB1 (gene 153) (P08588 whole entry, looked up): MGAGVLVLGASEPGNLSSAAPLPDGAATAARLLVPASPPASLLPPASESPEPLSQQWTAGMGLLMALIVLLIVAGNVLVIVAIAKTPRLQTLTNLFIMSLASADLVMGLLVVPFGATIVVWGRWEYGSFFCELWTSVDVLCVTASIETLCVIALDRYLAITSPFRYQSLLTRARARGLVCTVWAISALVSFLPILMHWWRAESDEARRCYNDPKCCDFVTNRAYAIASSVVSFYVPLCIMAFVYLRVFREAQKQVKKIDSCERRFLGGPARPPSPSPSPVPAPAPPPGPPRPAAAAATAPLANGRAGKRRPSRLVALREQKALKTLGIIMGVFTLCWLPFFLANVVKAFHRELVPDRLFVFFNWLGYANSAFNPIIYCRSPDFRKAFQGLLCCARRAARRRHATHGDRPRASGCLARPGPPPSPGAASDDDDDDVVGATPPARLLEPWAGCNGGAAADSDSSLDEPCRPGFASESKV
# Chain of human Adenosine A2a Receptor (AdoRA2a), ADORA2A (gene 135) (P29274 whole entry, looked up): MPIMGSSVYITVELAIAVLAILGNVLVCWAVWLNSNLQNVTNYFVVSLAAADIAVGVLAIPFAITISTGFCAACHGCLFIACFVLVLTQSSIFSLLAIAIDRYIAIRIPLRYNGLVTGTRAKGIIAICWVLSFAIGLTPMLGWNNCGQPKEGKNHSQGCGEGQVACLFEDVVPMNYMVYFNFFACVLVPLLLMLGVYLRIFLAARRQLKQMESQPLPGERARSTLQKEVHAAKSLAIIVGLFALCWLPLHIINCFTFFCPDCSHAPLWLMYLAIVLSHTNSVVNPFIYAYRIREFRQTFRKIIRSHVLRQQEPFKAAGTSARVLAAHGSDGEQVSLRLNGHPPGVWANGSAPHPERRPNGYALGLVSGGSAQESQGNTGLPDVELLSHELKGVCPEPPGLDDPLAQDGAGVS
# Chain of Type-1 angiotensin II receptor (Homo sapiens) (P30556 whole entry, looked up): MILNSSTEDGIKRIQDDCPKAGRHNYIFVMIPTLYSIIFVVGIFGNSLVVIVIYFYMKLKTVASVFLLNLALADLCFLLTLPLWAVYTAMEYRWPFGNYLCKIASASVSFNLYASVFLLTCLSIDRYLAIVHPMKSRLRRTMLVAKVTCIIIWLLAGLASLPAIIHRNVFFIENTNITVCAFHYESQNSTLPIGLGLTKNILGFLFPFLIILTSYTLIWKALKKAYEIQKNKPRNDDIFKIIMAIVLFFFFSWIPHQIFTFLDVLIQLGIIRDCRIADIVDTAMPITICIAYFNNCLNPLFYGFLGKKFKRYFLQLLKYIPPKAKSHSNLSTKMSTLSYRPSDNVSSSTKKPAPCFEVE
smiles,measurement,setting,value
COCCOc1cc2cc(C(=O)NC3CCN(C(C)C)CC3)n(CC(=O)Nc3ccc(Cl)cn3)c2cn1,AC50,[1],9.81 µM (active)
same,AC50,[2],6.54 µM (active)
CCCCCCc1ccc(O)cc1O,AC50,[3],25 µM (active)
same,AC50,[2],6.31 µM (active)
CC(C)CC(C)(O)C#CC(C)(O)CC(C)C (configuration not stated),outcome,[4],inactive
Cc1[nH]cnc1C[C@H]1CCc2c(C)c3ccccc3n2C1=O,AC50,[5],22.2 µM (active)
same,AC50,[1],0.56 µM (active)
same,AC50,[3],1.04 µM (active)
same,AC50,[2],5.39 µM (active)
same,AC50,[6],1.39 µM (active)
same,AC50,[7],18.4 µM (active)
same,AC50,[8],0.979 µM (active)
Nc1ccc(Nc2ccccc2)cc1,AC50,[1],9.06 µM (active)
same,AC50,[9],6.53 µM (active)
O=C(O)CC(O)C(=O)O (configuration not stated),outcome,[1],inactive
CCOc1cccc(-n2cc(C(=O)N3CCN(c4cc(C(=O)O)c5ccccc5c4)CC3)nc2-c2ccc(C)cc2)c1,AC50,[2],12.3 µM (active)
same,AC50,[6],6.36 µM (active)
CCCN(C1CCN(C(=O)C2CCNCC2)CC1)[C@@H]1CCc2ccc(OC)cc2C1,AC50,[1],17.4 µM (active)
same,AC50,[8],18.8 µM (active)
CCn1nc(Cc2ccccc2)cc1C1CCN(C[C@H]2C[C@H](N(C)[C@@H](C(=O)O)C(C)C)C[C@@H]2c2cccc(F)c2)CC1,outcome,[4],inactive
same,outcome,[8],inactive
CC[C@H]1CC[C@H](NCc2cc3c(cc2OC)[C@H]2C[C@H]2C(=O)N3C)[C@H](c2ccccc2)N1,AC50,[1],4.96 µM (active)
CCOC(=O)COc1ccc2c(c1)CC(NCC(O)c1cccc(Cl)c1)CC2 (configuration not stated),AC50,[1],7.53 µM (active)
same,AC50,[3],3.33 µM (active)
same,AC50,[2],3.81 µM (active)
same,AC50,[6],0.0827 µM (active)
same,AC50,[4],17.9 µM (active)
same,AC50,[7],22.9 µM (active)
same,outcome,[9],inactive
same,AC50,[8],2.33 µM (active)
CC[C@H](C)C(=O)O[C@H]1C[C@@H](C)C=C2C=C[C@H](C)[C@H](CC[C@@H]3C[C@@H](O)CC(=O)O3)[C@H]21,outcome,[9],inactive
O=C1CCCCCN1,outcome,[9],inactive
CCN(C(=O)c1cc(C)cc(OC[C@H](C)Nc2ccncc2)c1)C(C)C,AC50,[1],7.91 µM (active)
COc1cccc(-c2ccc(/C=C\CN3CCCCCC3)cc2Cl)c1,AC50,[1],8.54 µM (active)
same,AC50,[3],22.6 µM (active)
same,AC50,[2],0.401 µM (active)
same,AC50,[6],26.4 µM (active)
same,outcome,[4],inactive
same,AC50,[7],10.2 µM (active)
same,AC50,[8],8.5 µM (active)
CCC(C)(C)C(=O)O[C@H]1C[C@@H](C)C=C2C=C[C@H](C)[C@H](CC[C@@H]3C[C@@H](O)CC(=O)O3)[C@H]21,outcome,[8],inactive
CNS(=O)(=O)c1cc(C(=O)N2CCC(CCN3C4CCC3CC(n3c(C)nc5ccccc53)C4)(c3cccc(F)c3)CC2)c(Cl)cc1F (configuration not stated),AC50,[8],8.72 µM (active)
CCc1cc(SCc2sc(-c3ccc(C(F)(F)F)cc3)nc2CN2CCN(c3ccc(OC)cc3)CC2)ccc1OCC(=O)O,AC50,[2],2.63 µM (active)
same,outcome,[6],inactive
same,AC50,[10],9.64 µM (active)
same,AC50,[7],6.77 µM (active)
same,AC50,[8],4.08 µM (active)
Oc1ccc2c(c1)-c1ccccc1C2,AC50,[5],25 µM (active)
O=c1[nH]c2ccc(S(=O)CCN3CCC(Cc4ccc(F)cc4)CC3)cc2o1 (configuration not stated),AC50,[1],0.837 µM (active)
same,AC50,[2],1.96 µM (active)
same,AC50,[7],2.51 µM (active)
same,AC50,[8],13.5 µM (active)
CCOC(=O)c1ccc(C2CCC(NC[C@H](O)COc3ccc(O)c(NS(C)(=O)=O)c3)CC2)cc1 (some centres not stated),AC50,[5],12.1 µM (active)
same,AC50,[1],31.1 µM (active)
same,AC50,[3],1.84 µM (active)
same,AC50,[2],7.95 µM (active)
same,AC50,[6],0.24 µM (active)
same,AC50,[4],7.77 µM (active)
same,AC50,[7],11.3 µM (active)
same,AC50,[8],0.0174 µM (active)
O=C(OC[C@H]1O[C@@H](OC(=O)c2cc(O)c(O)c(OC(=O)c3cc(O)c(O)c(O)c3)c2)[C@H](OC(=O)c2cc(O)c(O)c(OC(=O)c3cc(O)c(O)c(O)c3)c2)[C@@H](OC(=O)c2cc(O)c(O)c(OC(=O)c3cc(O)c(O)c(O)c3)c2)[C@@H]1OC(=O)c1cc(O)c(O)c(OC(=O)c2cc(O)c(O)c(O)c2)c1)c1cc(O)c(O)c(OC(=O)c2cc(O)c(O)c(O)c2)c1,outcome,[2],inactive
CC/C(=C\C(=N/O)C(N)=O)C(C)[N+](=O)[O-] (configuration not stated),outcome,[4],inactive
